These results are taken from publication PMC4552634, “A New Set of Chemical Starting Points with Plasmodium falciparum Transmission-Blocking Potential for Antimalarial Drug Discovery” (PLoS ONE, 2015).

Each structure is given as a SMILES string. The campaign covered roughly 13,000 compounds. About 3,200 (25%) showed an effect of 50% or more. This is one part of the list.

In this experiment the test system is P. falciparum stage V gametocytes. Set-up: BacTiter-Glo ATP luminescence viability of purified stage V gametocytes in 384-well plates, per cent inhibition versus DMSO. Particulars: 48 h, 5 µM; inhibitor.
With `CN1CCN(CCCN(Cc2csc(-c3ccc(CNCc4ccccc4)cc3)n2)C(=O)Nc2cccc(Cl)c2)CC1` [TCMDC-141794], the “% Inhibition” value is 15.5%.
Take `FC(F)(F)c1cc(Nc2ccc(Oc3ccccc3)cc2)c2cc(-c3ccncc3)ccc2n1` [TCMDC-138549]: the “% Inhibition” value was determined as -36.95%.
As for `CC(C)/C(=C(/F)CN1C(=O)C(NC(=O)c2cc3ccccc3[nH]2)C(=O)N(c2ccccc2)c2ccccc21)c1ccccc1` (stereo not drawn) [TCMDC-131897], the “% Inhibition” value is 34.22%.
On to `Cc1[nH]c(C)c(C(F)(F)F)c(=O)c1-c1ccc(Oc2ccc(OC(F)(F)F)cc2)cc1` [TCMDC-135444], for which the “% Inhibition” value was determined as 33.82%.
For `CC(C)C[C@@H](/C=N/N1CC(=O)NC1=O)NC(=O)[C@H](CC(C)C)NC(=O)c1ccc(OCCN2CCOCC2)cc1` [TCMDC-136200], the “% Inhibition” value is recorded as 6.414%.
As for `Cc1cccc2nc(-c3ccc(-c4cccc(C(=O)NCCc5cn(C)cn5)c4)s3)[nH]c12` [TCMDC-132498], the “% Inhibition” value was -19.19%.
To `CCCn1c(SCC(=O)Nc2cc(Cl)ccc2Cl)n[nH]c1=O` [TCMDC-123548] belongs -15.86%; to `c1cnc2ccc(NCc3ccc(-c4ccc(CNC5CCCC5)cc4)cc3)cc2c1` [TCMDC-140727], 45.47%.
Take `COCCN1CCN(Cc2ccc(-c3cccc(-c4nc5ccccc5[nH]4)c3)cc2)CC1` [TCMDC-132559]: the “% Inhibition” value is 86.66%.
Consider `Cc1ccc2[nH]c(-c3ccc(C(=O)NCc4ccc(Cl)c(Cl)c4)cc3)nc2c1C` [TCMDC-140450], for which the “% Inhibition” value is 11.51%.
`COc1cccc2sc(N3CCN(C(=O)c4ccc([N+](=O)[O-])o4)CC3)nc12` [TCMDC-125150]: the “% Inhibition” value came to 57.22%.
On to `C[C@@H]([C@@H](CCCc1ccc(Cl)cc1)C(=O)N[C@H](C(=O)Nc1cccnc1)C(C)(C)C)N(O)C=O` [TCMDC-138383], for which the “% Inhibition” value turned out to be -4.065%.
For `O=C(/C=C/c1ccc(Cl)c(Cl)c1)N1CCC(CN2CCC(Cc3nc4ccccc4[nH]3)CC2)CC1` [TCMDC-140119], the “% Inhibition” value was determined as 26.7%.
`CCN(CC)CCN(Cc1ccc(-c2ccc(C(F)(F)F)cc2)cc1)C(=O)Cn1c(SCc2ccc(F)cc2)nc(=O)c2ccccc21` [TCMDC-140983]: the “% Inhibition” value turned out to be 87.16%.
For the compound `Nc1nc2ccc(S(=O)(=O)Nc3ccc(C(=O)N[C@@H](CCC(=O)O)C(=O)O)c(F)c3)cc2c(=O)[nH]1` [TCMDC-137540], the “% Inhibition” value was 7.521%.
Turning to `c1ccc(CN2CCN(CCCCNc3c4ccccc4nc4ccccc34)CC2)cc1` [TCMDC-138009], the “% Inhibition” value stood at 101.2%.
Take `O=C(Nc1cc(=O)[nH]c2nc(-c3ccccc3)nn12)C1CCCCC1` [TCMDC-125474]: the “% Inhibition” value was 2.661%.
As to `COc1cc(C(=O)NC2CCc3ccccc32)cc(Cl)c1OC` (stereo not shown) [TCMDC-124601], the “% Inhibition” value is listed as 17.65%.
To `O=C(Nc1ccc(Cl)cc1)c1ccc(CN2CCCN(Cc3cccc(Cl)c3)CC2)cc1` [TCMDC-136405] belongs 70.05%; to `CC(C)n1c(C2CCN(CC3CCN(C(=O)/C=C/c4ccc(Cl)c(Cl)c4)CC3)CC2)nc2ccccc21` [TCMDC-140212], -15.48%.
As for `Cc1ccc(CNC(=O)[C@H](Cc2ccccc2)Nc2cc(C)nc(NCCc3ccc(F)cc3)n2)cc1` [TCMDC-134788], the “% Inhibition” value is listed as 66.59%.
For `COc1ccc2ncc(F)c(NC(=O)C3CCC(NCc4cc5cc(F)cc(F)c5[nH]4)CC3)c2n1` (stereo not shown) [TCMDC-136455], the “% Inhibition” value is recorded as 25.24%.
To `COc1ccc2nccc([C@@H](O)CN3CCC(NC(=O)/C=C/c4cccc(-c5ccccc5)c4)CC3)c2c1` [TCMDC-141043] belongs -22.17%.
For the compound `CN(CCN1CCCC1)c1nc2ccc(-n3cnc4cc(-c5ccc(Cl)cc5)sc4c3=O)cc2[nH]1` [TCMDC-138918], the “% Inhibition” value is 5.034%.
In the case of `Cc1cccc2[nH]c(-c3cccc(-c4ccc(NC(=O)Nc5ccc6c(c5)OCO6)cc4)c3)nc12` [TCMDC-133163] it was -27.37%; in that of `Nc1ccn([C@@H]2O[C@H](COC(c3ccccc3)(c3ccccc3)c3ccccc3)[C@@H](O)[C@@H]2O)c(=O)n1` [TCMDC-131864], 13.5%; in that of `COc1cccc2cc(C(=O)N[C@@H](CC(C)C)C(=O)N[C@H](C=NNC(=O)OC(C)(C)C)Cc3ccccc3)oc12` [TCMDC-136073], -20.59%.
Regarding `Cc1cc(NN=Cc2ccc(F)cc2)c2cccc(C)c2n1` [TCMDC-142082], the “% Inhibition” value was determined as 83.37%.
Regarding `O=C(Nc1ccc2c(c1)CCC2)c1cccc(N2CCN(c3ccncc3)CC2)c1` [TCMDC-135125], the “% Inhibition” value worked out at 2.245%.
With `Cc1cccc(CCCNC(=O)CN(c2cccc(C(F)(F)F)c2)S(=O)(=O)c2ccc(C(F)(F)F)cc2)c1` [TCMDC-136508], the “% Inhibition” value is reported as -41.52%.
Turning to `CCCC(C(CC1CCC(C)CC1)C(=O)NC(CCCNc1ncccn1)C(=O)Nc1nccs1)N(O)C=O` (stereo not shown) [TCMDC-138160], the “% Inhibition” value came out at 11.06%.
`c1ccc(CSC2=NNC(c3ccccn3)S2)cc1` (stereo not drawn) [TCMDC-123769]: the “% Inhibition” value turned out to be 99.43%.
Consider `CCN1CCc2nc3ccccc3c(C(=O)Nc3ccc(C#N)cc3)c2C1` [TCMDC-124513], for which the “% Inhibition” value was 54.17%.
Take `CCCCn1c(=N)c(C(=O)NCc2cccnc2)cc2c(=O)n3cccc(C)c3nc21` [TCMDC-124382]: the “% Inhibition” value is 12.6%.
As to `Cc1[nH]nc2cc(F)c(-c3cc(OC[C@@H](N)Cc4ccccc4)cnc3-c3ccoc3)cc12` [TCMDC-136295], the “% Inhibition” value was 10.29%.
In the case of `O=C(Nc1nccs1)c1cn(-c2ccccc2)nc1-c1ccc(Cl)s1` [TCMDC-123623], the “% Inhibition” value is recorded as 9.788%.
In the case of `CN1CC[C@@H](Oc2cc(Nc3nc(-c4ccc(C#N)cc4)cs3)ccc2Cl)C1` [TCMDC-136291] it was 12.39%.
As for `N#Cc1ccc(-c2ccc(C(=O)NCCCCN3CCC(c4ccc5c(c4OCC(N)=O)CCCC5)CC3)nc2)cc1` [TCMDC-135212], the “% Inhibition” value is 23.96%.
`O=C(Nc1ccccc1)c1cnc[nH]1` [TCMDC-123941]: the “% Inhibition” value amounted to -10.44%.
Take `COc1cc(C2C(Oc3ccccc3)C(=O)N2Cc2ccc(F)cc2)cc(OC)c1OC` (stereo not drawn) [TCMDC-125396]: the “% Inhibition” value stood at 72.32%.
To `CN1CCCN(Cc2ccc(-c3cccc(NC(=O)c4ccc(F)cc4)c3)cc2)CC1` [TCMDC-132634] belongs 12.81%; to `CCCCCN1CCC(NS(=O)(=O)c2cccc(C(=O)Nc3ccc(C(F)(F)F)cc3)c2)C1` (stereo not shown) [TCMDC-132486], -23.98%; to `CC(C)COc1ccc(Cl)cc1Cc1nc(-c2nc3c(CN4CCN(C)CC4)cccc3[nH]2)cs1` [TCMDC-132173], 82.6%.
With `Brc1cnc(NC2=NCCN2)c(Br)c1` [TCMDC-131680], the “% Inhibition” value is 12.04%.
In the case of `CC(C)CC(NC(=O)c1ccc(F)cc1)C(=O)N[C@H](/C=N/N1CCNC1=O)CC(C)C` (stereo partly drawn) [TCMDC-136214] it was 16.28%.
For `N#Cc1cnc(Nc2ccc(Oc3ccccc3)cc2)nc1Nc1cccc(S(N)(=O)=O)c1` [TCMDC-138613], the “% Inhibition” value is -50.28%.
On to `Cc1ccc(C(=O)Nc2cc(S(=O)(=O)N3CCCC3)ccc2OCC(F)(F)F)cc1` [TCMDC-124325], for which the “% Inhibition” value turned out to be -29.62%.
For `CCc1cccc(NC(=O)/C=C/c2ccc3c(c2)CN(C)CC3)c1` [TCMDC-139241], the “% Inhibition” value is 27.65%.
For `COCC(=O)N(Cc1cccc(-c2ccc(CNCCc3ccccc3)cc2)c1)C1CCN(Cc2ccccc2)CC1` [TCMDC-140536], the “% Inhibition” value stood at 103%.
In the case of `O=C(O)CCCN1CCCC(=C(c2ccccc2)c2ccccc2)C1` [TCMDC-141969], the “% Inhibition” value was -38.14%.
As for `CCCN(CCC)CC(O)COc1ccccc1C(=O)Nc1ccccc1` (stereo not shown) [TCMDC-125708], the “% Inhibition” value is given as -0.1626%.
As to `CC1CN(c2ccc(NC(=O)c3ccsc3)cc2C(=O)N2CCN(Cc3ccc(C(C)(C)C)cc3)CC2)CC(C)O1` (stereo not shown) [TCMDC-139281], the “% Inhibition” value is listed as 17.04%.
On to `COc1ccc(-c2nc3cccnc3n2CC(=O)Nc2c(C)cc(C)cc2C)c(OC)c1` [TCMDC-135284], for which the “% Inhibition” value worked out at 61.51%.
Consider `CC(=O)Nc1ccc(CN2CCC(NC(=O)c3ccc(-c4ccc(N(C)C)cc4)s3)CC2)cc1` [TCMDC-134336], for which the “% Inhibition” value is 72.62%.
Consider `CCc1cc(C(=O)c2cccc(C)c2)c(NC(=O)CN2CCN(C(=O)c3ccco3)CC2)s1` [TCMDC-123646], for which the “% Inhibition” value is given as 4.148%.
Take `CCOC(=O)c1cncc(/C=C/c2cc(C)cnc2N)c1` [TCMDC-134321]: the “% Inhibition” value was 18.35%.
In the case of `O=c1cc(NCCCNCc2ccc(Cl)c(Cl)c2)[nH]c2ccc(C(F)(F)F)cc12` [TCMDC-139407] it was 4.234%.
For the compound `CC(CN(C)C)C(=O)Nc1cccc(-c2cccc(-c3nc4ccccc4[nH]3)c2)c1` (stereo not shown) [TCMDC-137101], the “% Inhibition” value stood at 94.09%.
In the case of `O=C(c1cccc(-c2ccc(-c3nc4cc(F)ccc4[nH]3)s2)c1)N1CCCCC1CN1CCC(O)C1` (stereo not drawn) [TCMDC-132343] it was -28.04%.
As to `Cc1ccn2cc(-c3ccc(NC(=O)c4ccc(Br)o4)cc3)nc2c1` [TCMDC-124517], the “% Inhibition” value stood at 106.8%.
With `CNCCNCc1cccc(-c2cccc(-c3nc4ccc(F)cc4[nH]3)c2)c1` [TCMDC-132840], the “% Inhibition” value came out at 70.05%.
For `COc1cc(C(F)(F)F)nc2c(CNCCCNc3cc(=O)c4ccccc4[nH]3)scc12` [TCMDC-141145], the “% Inhibition” value turned out to be -12.37%.
In the case of `N#Cc1cccc(NC(=O)Nc2ccc(-c3cccc(-c4nc5ccc(F)cc5[nH]4)c3)cc2)c1` [TCMDC-133199], the “% Inhibition” value worked out at 24.35%.
For `Cc1[nH]c(C)c(-c2ccc(OCc3ccccc3)cc2)c(=O)c1Br` [TCMDC-138901], the “% Inhibition” value is given as 61.61%.
For `CCOc1ccc(C(=O)Nc2ccc(-c3nc4ccccc4[nH]3)cc2)cc1[N+](=O)[O-]` [TCMDC-125221], the “% Inhibition” value was -12.2%.
`O=C(Nc1cccc(F)c1)NC1CCN(c2ccnc3cc(Cl)ccc23)C1` (stereo not drawn) [TCMDC-133655]: the “% Inhibition” value was determined as -21.12%.
Turning to `CCOC(=O)c1c(CN2CCCC2)n(-c2ccccc2)c2cc(Br)c(O)cc12` [TCMDC-124122], the “% Inhibition” value is given as -23.97%.
To `O=C(Cn1c(CCc2cccc(F)c2F)nc(=O)c2ccccc21)N(CCCN1CCCCC1)Cc1ccc(-c2ccc(C(F)(F)F)cc2)cc1` [TCMDC-141053] belongs 101.4%; to `Brc1ccc(Nc2nc(NCc3ccccc3)c3ccccc3n2)cc1` [TCMDC-124574], 42.06%; to `Cc1cccc2nc(-c3ccc(-c4ccc(C(=O)NCCN5CCCC5)cc4)s3)[nH]c12` [TCMDC-132316], 46.47%.

The % Inhibition is the change of the read-out against control, counted positive when it falls.
